# Source: PubChem BioAssay
# D2 ag-1 = agonists of human D2 dopamine receptor (beta-arrestin). DiscoveRx PathHunter D2 beta-arrestin, luminescence, 90 min; 100% = 57 uM dopamine signal. activation, % (test concentration not listed). hit rate 0.084% among 360,000; in the data active means activation above about 40%; inconclusive means between about 15% and that limit
# Target sequence (P14416 whole entry, looked up): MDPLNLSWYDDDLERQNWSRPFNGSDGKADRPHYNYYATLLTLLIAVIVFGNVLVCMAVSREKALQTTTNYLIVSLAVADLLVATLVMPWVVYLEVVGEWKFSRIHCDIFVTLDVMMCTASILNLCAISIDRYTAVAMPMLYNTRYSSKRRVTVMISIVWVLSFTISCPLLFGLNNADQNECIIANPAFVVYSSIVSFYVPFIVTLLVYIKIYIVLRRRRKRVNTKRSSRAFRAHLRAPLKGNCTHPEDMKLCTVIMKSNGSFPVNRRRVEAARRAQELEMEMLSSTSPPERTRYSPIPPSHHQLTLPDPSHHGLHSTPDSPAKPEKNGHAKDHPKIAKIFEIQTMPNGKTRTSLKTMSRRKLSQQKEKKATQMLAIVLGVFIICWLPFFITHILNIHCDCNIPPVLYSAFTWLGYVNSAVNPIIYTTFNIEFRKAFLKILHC
#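 Agonist mode: compounds alone added to overnight-plated D2 PathHunter cells for 90 min at 37 C, with 57 uM final dopamine (EC100) defining full response. Beta-arrestin recruitment detected by chemiluminescent reagent, read after 1 h at ambient temperature.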
# D2 PAM-1 = D2 dopamine receptor (human) potentiation | hit rate 0.34% among 340,000 | HEK293 T-REx D2, calcium flux, EC20 dopamine potentiation | potentiation, % at 10 µM | P14416 | AID 485347;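 active means potentiation over 3 SD above the plate norm, cut at about 30% in these data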; further: 0% is about no effect
#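 Tetracycline-induced Hek293 Trex D2 cells, force-coupled to calcium, loaded with no-wash calcium dye. Compound added with 180 s kinetic read for agonism, then EC20 dopamine and a further 180 s read for potentiation.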
# D2 PAM-2 = positive allosteric modulators of human D2 dopamine receptor; potentiation, % (concentration not given with the values); DiscoveRx D2 beta-arrestin cells, luminescence, 90 min; 100% = 57 uM dopamine signal; AID 624464; P14416; hit rate 0.23% among 360,000; in the data active means potentiation above about 50%; inconclusive means mostly about 30% to 49%
#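 D2 cells co-treated with compound plus 50 nM dopamine (EC20) for 90 min at 37 deg C to detect potentiation. Beta-arrestin recruitment was read as enzyme-fragment luminescence after 1 h at ambient temperature. Full response was set by 57 uM dopamine.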
# D2 ag-2 = D2 dopamine receptor (human) agonism; HEK293 T-REx D2 cells, calcium flux agonist mode; activation, % at 2 µM; hit rate 0.53% among 340,000; AID 485358;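 active means activation over 3 SD above normal in the single-dose calcium agonist read, cut at about 30% in these data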; further: 0% is about no effect
#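 In this primary screen, compounds producing a positive calcium signal within 180 s of addition to tetracycline-induced, force-coupled HEK293 Trex D2 cells are flagged; cells are dye-loaded with a no-wash calcium kit beforehand.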
# D2 antagonist = antagonists of human D2 dopamine receptor. inhibition, % at 10 µM. HEK293 TREx D2 cells, calcium flux, dopamine EC80. hit rate 2% among 340,000; in the data active means inhibition above about 30%; inactive means below that, where a call was filed; further: 0% is about no effect
#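 Calcium mobilization kinetics were recorded at 1 s intervals in tetracycline-induced HEK293 T-REx D2 cells, first for 180 s after compound addition and then 180 s after EC80 dopamine.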
# * = called active by the depositor; u = inconclusive; x = no result shown. Rows were chosen to be rich in hits. Some 2.4% of all compounds tested hit in one or more screens of this group.
SMILES,D2 ag-1,D2 PAM-1,D2 PAM-2,D2 ag-2,D2 antagonist
Cc1[nH]c2ccccc2c1CCNC(=O)c1ccc2c(c1[N+](=O)[O-])C(=O)c1ccccc1C2=O,u,-9,93*,0,-5
CCCOc1ccc(C(=O)NC(=S)NNC(=O)c2c(-c3ccccc3)noc2C)cc1,-14,-12,-23,70*,25
COC(=O)c1ccc(C(=O)OC)c(NC(=O)CN2CCN(c3ccccc3)CC2)c1,-3,7,-16,0,-35
Cc1nc(N2CCOCC2)c(C#N)c2c1COC(C)(C)C2,-4,33*,2,0,-6
Cc1ccc(C)c(N2CCN(C(=O)CN3C(=O)COc4ccc(S(=O)(=O)N5CCOCC5)cc43)CC2)c1,x,6,x,-1,x
Cc1ccc(CCNC(=O)Cc2ccc(NC3=NC4CS(=O)(=O)CC4S3)cc2)cc1 (stereo not given),-6,-4,-5,0,38*
CC(=O)c1ccccc1OCC(O)CN1CCN(CCN2C(=O)c3cccc4cccc(c34)C2=O)CC1 (stereo not given),-2,-23,-15,-2,36*
COc1cccc(/C=C/C(=O)OCC(=O)Nc2cc(C(F)(F)F)ccc2Cl)c1,-1,-7,-3,2,34*
COc1ccc(NC(=O)c2cnc(SC)nc2C)c(OC)c1,-1,19,0,1,38*
O=C(O)c1ccccc1C(=O)NCC(O)COc1ccc(Cl)cc1 (stereo not given),-3,1,-9,-1,2
Cc1ccc(CNC(=O)CCC(=O)n2ncc3cc(C)ccc32)cc1,-5,2,-2,0,47*
Cc1csc(SCC(=O)Nc2cccc3nsnc23)n1,0,4,-4,1,33*
Cc1cccc(N2C(=O)C3C4C=CC(CC4)C3C2=O)c1 (stereo not given),-7,21,16,0,4
COc1ccc2c(c1)-c1nc(/N=C/c3ccc(O)cc3)sc1CC2,3,-6,-15,-1,45*
Cc1ccc(-c2nc3ccc(Cl)cn3c2Cc2cccc(F)c2)cc1,-6,x,-8,x,x
O=[N+]([O-])c1nn(-c2ccc3c(c2)OCCO3)n(O)c1=NC1CCCCC1,u,-3,118*,1,7
COc1cc(/C=C/C(=O)O)cc(S(=O)(=O)Nc2ccccc2Oc2ccccc2)c1OC,-4,1,-12,1,1
CCN(CC)CCCNC(=O)c1cn(C)c2ccc(S(=O)(=O)N3CCOCC3)cc2c1=O,x,17,x,0,x
CC(C)(C)c1ccc(OCc2nc(-c3ccccn3)no2)c(Br)c1,0,7,-21,0,38*
CCN1C(=O)c2ccccc2S(=O)c2ccc(C(=O)NCc3ccccc3OC)cc21 (stereo not given),x,-15,x,0,x
COc1ccc(CCNC(=O)C(=O)NCC(c2cccs2)S(=O)(=O)c2ccc(F)cc2)cc1 (stereo not given),x,10,x,1,x
Cc1ccnc2c1ccc1c(C)ccnc12,-5,-18,-25,1,43*
CCOC(=O)C1CCN(C(=O)Nc2ccc3oc(C)nc3c2)CC1,-2,x,-3,x,x
Cc1c(C(=O)NCc2ccccc2C(F)(F)F)sc(=O)n1Cc1ccc2c(c1)OCO2,8,x,-6,x,x
CN1CCN(C(=O)c2ccccc2NC(=O)c2cccs2)CC1,-3,5,5,1,37*
SMILES,D2 ag-1,D2 PAM-1,D2 PAM-2,D2 ag-2,D2 antagonist
CCCC(=O)N(CC(=O)Nc1sc(C)c(C)c1C(N)=O)Cc1ccccc1,3,9,-9,0,-10
COc1ccc(N(Cc2cccs2)C(=O)c2ccccc2C)cc1,x,-11,x,0,x
COC(=O)C1=C(C)N(c2ccc(Cl)c(Cl)c2)C(=O)C1,-3,-4,-23,1,32*
CCc1nn2c(=O)c(S(=O)(=O)Nc3ccc(C)c(C)c3)c(C)nc2s1,x,-7,x,1,x
O=C(N1CCOCC1)N1CCN(Cc2ccccc2)CC1,-1,-6,15,1,9
C=CCNC(=S)NCc1ccccc1,-4,2,-10,-1,-3
Cc1ccnc(NC(NC(=O)C(C)C)(C(F)(F)F)C(F)(F)F)c1,-2,4,-9,0,32*
COc1cc(NC(=O)C2CCC(CNc3c(N4CCCCC4)c(=O)c3=O)CC2)cc(OC)c1 (stereo not given),5,4,-1,x,x
COc1ccc(OC)c(N(C(=O)c2ccco2)C(C(=O)NC2CCCC2)c2cc(OC)c(OC)c(OC)c2)c1 (stereo not given),1,-1,3,1,36*
CCOCCC(=O)Nc1ncc(S(=O)(=O)c2ccc([N+](=O)[O-])cc2)s1,u,x,-2,x,x
CCN1CCN(c2nc3ccccn3c(=O)c2/C=C(\C#N)S(=O)(=O)c2ccccc2)CC1,-8,-5,-21,-1,34*
CCNC(=S)N1CCN(CCN2C(=O)c3cccc4cccc(c34)C2=O)CC1,0,14,10,0,44*
CCC(C)(C)C(=O)Nc1ncc(S(=O)(=O)c2ccc([N+](=O)[O-])cc2)s1,7,31*,88*,6,-14
CN(C)c1ccc(-c2nnc(SCC3CCCO3)n2C)cc1 (stereo not given),1,3,-6,0,32*
CC(C)CCC(CCN1CCOCC1)c1ccc2c(c1)OCO2 (stereo not given),0,3,-14,0,31*
CCn1cc(C(=O)NCc2ccc(Cl)cc2)c(=O)c2cc(S(=O)(=O)N(C)C)ccc21,-5,0,0,-1,32*
COc1ccc(-c2noc(-c3nnn(-c4ccc(C(C)C)cc4)c3C)n2)cc1OC,x,7,x,1,x
COc1ccc(C2CN=NC23CCCc2ccccc2C3=O)cc1 (stereo not given),4,-5,64*,-1,-18
CC(C)COCC(CN(Cc1ccccc1)c1ccccc1)N1CCCC1 (stereo not given),-5,-17,-30,38*,-8
CC(=O)N(C)c1nnc(-c2ccccn2)s1,-3,1,13,-1,43*
C=CCNCCOc1ccccc1-c1ccccc1,-1,-28,-39,8,87*
CC(=O)c1cc2c(cc1N/C(=N/S(=O)(=O)c1ccc(C)cc1)c1ccc(F)cc1)OCO2,x,7,x,0,x
O=C(c1ccc(Br)c([N+](=O)[O-])c1)N1CCN(Cc2ccccc2)CC1,0,4,-5,1,-5
Cc1cc(C)n(CC(=O)c2ccc(Cl)cc2)n1,4,39*,2,0,12
CC(SC#N)C(=O)C12CC3CC(CC(C3)C1)C2 (stereo not given),-1,5,4,1,-25
NC(=S)N=Nc1c(O)n(Cc2ccc(F)cc2)c2ccccc12,-1,-1,-4,0,19
COc1ccc(C(=O)Nc2nnc(Cc3ccc(OC)c(OC)c3)s2)c(OC)c1,5,1,1,0,-2
COc1cc(Nc2nc3c(S(=O)(=O)c4ccc(C)c(C)c4)nnn3c3ccsc23)cc(OC)c1,x,-1,x,1,x
